# Screening results as filed in PubChem.
# Anthrax LF prot: inhibitors of Bacillus anthracis lethal factor protease; multiplex microsphere protease cleavage assay, LF; inhibition, % at 10 µM; 360,000 tested, 0.12% active; note: plate controls were buffer without enzyme for full effect and enzyme alone for no effect
# BoNT-A LC inh2: blocks Botulinum neurotoxin A light chain protease | multiplex microsphere protease substrate cleavage, flow cytometry | inhibition, % at 10 µM | 360,000 tested, 0.17% active | AID 588499; note: plate controls were buffer without enzyme for full effect and enzyme alone for no effect
# BoNT F protease: BoNT F light chain protease inhibition | inhibition, % at 10 µM | 360,000 tested, 0.22% active | Multiplex microsphere protease cleavage assay, flow cytometry | AID 588497; in the data active = inhibition above about 35%, passing the limit was not always enough; inconclusive = no clear call, values can overlap the other calls; note: plate controls were buffer without enzyme for full effect and enzyme alone for no effect
# Autofluor counter: compound fluorescence in toxin protease inhibitor counterscreen. compound autofluorescence counterscreen, microsphere flow cytometry; hits give high values. fluorescence intensity (concentration not given with the values). 360,000 tested, 3.1% active; in the data active = fluorescence intensity above about 16000; inconclusive = no clear call, values can overlap the other calls
# MazF activator: increases E. coli MazEF RNase cleavage of RNA. AID 504720. FAM/BHQ RNA-DNA oligo cleavage fluorescence, 5 h. activation, % at 20 µM. P0AE70. 350,000 tested, 0.32% active; in the data active = activation above about 50%
# Target sequence (P0AE70 whole entry, looked up): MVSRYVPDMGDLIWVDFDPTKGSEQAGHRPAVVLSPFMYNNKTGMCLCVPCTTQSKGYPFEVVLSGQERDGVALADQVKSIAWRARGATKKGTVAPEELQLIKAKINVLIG
# Numbers without * were called inactive; u = inconclusive; x = no result given. Only some compounds are listed: those with a hit (about 3.7% of all), similar ones and a draw of the others. Cut-off read from the data, not from the text of the source, unless noted: active = inhibition above about 30%; inconclusive = no clear call, values can overlap the other calls; inactive = below that.
SMILES,Anthrax LF prot,BoNT-A LC inh2,BoNT F protease,Autofluor counter,MazF activator
CC(=O)C(C)Oc1ccc2c3c(c(=O)oc2c1)CCCCC3 (centres undefined),-1,u,2,19944*,1
CC(=O)NC(c1ccc(F)c(F)c1)c1nc(-c2cc3ccccc3o2)cs1 (centres undefined),1,2,3,3694,x
O=[N+]([O-])c1cccnc1N1CCCCC1,-1,1,0,22095*,6
Cc1ccc(-c2cc(NC(=O)CSc3n[nH]c(N)n3)n(-c3ccccc3)n2)cc1,-4,0,4,4856,-4
COc1ccc(NC(=O)C2CC(=O)NC(Nc3cccc(C)c3)=N2)cc1 (centres undefined),0,-1,-21,4406,6
CC(C)=CCc1c(O)ccc2c1OC(c1ccc(O)c(O)c1)CC2=O (centres undefined),-3,-2,-12,6073,86*
Clc1ccc(-c2noc(CCCOc3ccccc3)n2)cc1,0,-1,-6,11319,-6
O=C(NCCc1ccc(Cl)cc1)C1CCC(=O)N1Cc1ccccc1Cl (centres undefined),-6,1,1,22400*,0
Cn1nc(-c2ccccc2)nc1-c1ccccc1,-6,0,-9,3110,1
COc1ccc(C2N(c3ccccc3)C(=O)C2(F)F)cc1OC (centres undefined),-3,1,1,3260,9
C#CCn1c(S(=O)(=O)Cc2ccccc2Cl)nc(-c2ccccc2)c1-c1ccccc1,-4,-1,-14,11876,-8
Clc1cccc(-c2nc3c4ccccc4ccn3c2Cc2ccsc2)c1,3,0,6,4465,x
CN(C(=O)c1ccc(Br)o1)C1CCCCC1,0,-2,6,6573,1
Cc1ccc2c(c1)NC(=O)CC(c1ccccc1)=N2,-2,0,-1,2714,1
COc1cc(OC)cc(C(=O)Nc2ccc(C(=O)NCC3CCCO3)cc2)c1 (centres undefined),4,-2,u,3652,5
CSc1ccc(Cl)c(C(=O)NCCOc2ccccc2)c1,2,0,-2,2874,-8
CCCCN1CC(=O)N2[C@H]3c4cc(C)ccc4OC[C@@H]3[C@H](c3ccccc3)[C@]2(C)C1=O,-7,-1,-3,3521,87*
Cc1cc(O)c(C=Nc2ccc(N3CCOCC3)cc2)c(C)c1Cl,-1,0,4,3871,261*
CCCCSc1nsc(NC(C)=O)n1,1,2,2,22275*,5
Cc1ccc(C(=O)NCC(=O)Nc2ccccc2C)o1,-4,0,3,4135,9
COc1ccccc1NC(=O)c1ccccc1-c1nc(-c2ccccc2OC)no1,-4,-5,-6,21774*,-6
COC(=O)C1CCN(C(=O)CN2C(=O)NC3(CCC(C)CC3)C2=O)CC1 (centres undefined),-4,0,-1,3071,1
CN(C(=O)C1CC1)C1CCS(=O)(=O)C1 (centres undefined),-3,1,6,3896,7
Cc1ccc(C)c(OCC(=O)Nc2nc3ccc([N+](=O)[O-])cc3s2)c1C,-1,u,-1,22520*,16
CS(=O)(=O)c1sc(C#N)c2c1C(=O)CC(c1ccccc1)C2 (centres undefined),2,-1,23,2860,6
SMILES,Anthrax LF prot,BoNT-A LC inh2,BoNT F protease,Autofluor counter,MazF activator
COc1ccccc1N=Nc1c(O)[nH]c2ccc(Br)cc12,6,3,21,3600,137*
COc1ccc2nc(SCC(C)=O)c(C#N)cc2c1,5,12,7,2520,934*
CC1CCCCC12NC(=O)N(CC(=O)NCc1ccco1)C2=O (centres undefined),-1,0,2,3615,5
Cc1ccc(C(=O)NCCCNC(=O)COc2ccccc2Cl)cn1,14,-6,-11,3597,4
Cc1ccc(C)c(NC(=O)CSc2nnc(-c3ccco3)o2)c1,1,0,-3,3391,-4
Fc1ccc(-c2nnc(CSc3nnc(-c4cccs4)o3)o2)cc1,-6,0,-5,2606,4
CCOCCCN1C(=O)CN(C2CCCCC2)C(=O)C1c1ccc(OC)c(OC)c1 (centres undefined),3,0,5,10813,3
Cc1cc(/C=C2\C(=O)NC(=O)N(Cc3ccccc3Cl)C2=O)c(C)n1-c1ccc(C(=O)O)cc1,0,1,7,4606,59*
CN1CCN(C(=O)Nc2cccc3ccccc23)CC1,-7,3,3,18834*,2
CCCCN(C)C1=CC2=CC(=C(C#N)C#N)CCC2CC1 (centres undefined),38*,9,109*,49793*,x
CCOC(=O)c1ccc(NC(=S)NCCCN2CCCCC2)cc1,0,u,0,22858*,0
O=C(CN1CCN(Cc2ccccc2)CC1)c1ccccc1,-2,0,-4,3433,3
Cn1nc(C(F)(F)F)c(/C=N/OC(=O)c2ccccc2Cl)c1SCc1ccccc1Cl,0,2,1,22148*,-3
c1ccc(Cn2c(-c3cncs3)nc3ccccc32)cc1,1,-3,-4,20700*,4
Cc1nn(Cc2c(F)c(F)c(F)c(F)c2F)c(C)c1NC(=O)c1c([N+](=O)[O-])cnn1C,-4,2,2,22419*,2
Cc1ccccc1N(C)C(=O)C1CCCN(c2ncnc3c2nc2n3CCCCC2)C1 (centres undefined),-4,-2,-11,6269,2
CCn1c(-c2cc(-c3ccccc3)sc2N)n[nH]c1=S,0,0,-11,5849,5
N#Cc1nc(-c2ccco2)oc1NCCCN1CCOCC1,-9,0,0,22603*,0
CC(=O)NN1C(=O)c2ccc3c4c(ccc(c24)C1=O)C(=O)N(NC(C)=O)C3=O,x,x,x,x,69*
C[C@]12C(=O)N(c3ccc(Cl)cc3)C(=O)N1[C@@H]1c3ccccc3OC[C@@H]1[C@H]2c1ccccc1,4,-1,-4,5122,8
COCCn1c(C)cc2c(c1=O)C(c1ccccc1F)C(C#N)=C(N)O2 (centres undefined),0,1,0,20039*,-2
COc1ccc2cc(CN(Cc3cccs3)Cc3nnnn3Cc3ccccc3)c(=O)[nH]c2c1,-2,-1,-3,24337*,-7
CCN1C(=O)C2(C(C#N)=C(N)Oc3n[nH]c(-c4ccccc4)c32)c2ccccc21 (centres undefined),-1,0,0,16247*,10
CCOC(=O)C1=C(C)NC(=O)NC1c1ccc(F)cc1 (centres undefined),-2,0,0,2116,10
O=S(=O)(Nc1ccc(Cc2ccncc2)cc1)c1ccc(Cl)s1,0,0,-7,2786,-5
C=CCn1c(SCC(=O)N2CCCC2)nc2cc(C(=O)NCC3CCCO3)ccc2c1=O (centres undefined),-2,1,3,16153*,4
COc1ccc(CCN(C)C(=O)CSc2ncnc3sccc23)cc1OC,-1,0,6,4607,1
Cc1ccc2nc(NCCc3ccc(Cl)cc3)c3nncn3c2c1,-3,-2,-20,3244,80*
COc1cc(OC)cc(C(=O)N[C@H](C(=O)NC2CCCc3ccccc32)C(C)C)c1 (some centres undefined),-2,0,0,3881,-2
CC(C)CC(C(=O)NCC1CCCO1)N(C(=O)Cn1nnc(-c2ccc(F)cc2)n1)c1cccc(C(F)(F)F)c1 (centres undefined),-1,u,-2,23362*,-8
